From the supplement of paper PMC10720658
± gives the standard deviation of the averaged measurements.

system: AEK1 (Tb927.3.2440); experiment: percent reduction in TR-FRET probe signal relative to DMSO control; higher = stronger displacement of ATP-site probe (binding); settings: 1 µM; incubation time 1 h

Compound | percent reduction in TR-FRET probe signal
O=C(Nc1nc2cccc(-c3ccc(CN4CCS(=O)(=O)CC4)cc3)n2n1)C1CC1 [Filgotinib (GLPG0634)] | 9.11 ± 14%
Cn1c(Nc2ccc(C(F)(F)F)cc2)nc2cc(Oc3ccnc(-c4ncc(C(F)(F)F)[nH]4)c3)ccc21 | 34 ± 20%
C=CCc1ccc(O)c(-c2ccc(O)c(CC=C)c2)c1 [Honokiol] | 1.65 ± 8.9%
CCn1c(=O)c(-c2ccc(-c3cncs3)cc2Cl)cc2cnc(Nc3ccc(N4CCN(C)CC4)cc3)nc21 | 43.6 ± 6.3%
O=C(/C=C/c1ccc(O)c(O)c1)c1ccc(O)cc1O [Butein] | 4.05 ± 5.4%
CN(c1ccccc1CNc1nc(Nc2ccc3c(c2)CC(=O)N3)ncc1C(F)(F)F)S(C)(=O)=O | 55.1 ± 4.3%
O=C(Nc1ccc(-c2ccnc(Nc3ccc(N4CCOCC4)cc3)n2)cc1)[C@@H]1CCCN1 | 6.52 ± 10%
N#C/C(=C\c1ccc(O)c(O)c1)C(=O)NCc1ccccc1 [AG-490 (Tyrphostin B42)] | -5.12 ± 12%
CC(C)N(CCC(=O)c1ccc2ccccc2c1)Cc1ccccc1.Cl | 1.95 ± 3.1%
CCOc1cc2ncc(C#N)c(Nc3ccc(F)c(Cl)c3)c2cc1NC(=O)/C=C/CN(C)C [Pelitinib (EKB-569)] | 4.14 ± 4.7%
CNC(=O)Nc1ccc(-c2nc(N3CC4CCC(C3)O4)c3cnn(C4CCC5(CC4)OCCO5)c3n2)cc1 | -1.55 ± 9.3%
O=C1NC(=O)/C(=C/c2ccc3c(c2)OC(F)(F)O3)S1 | -3.7 ± 5.9%
Cc1cc(F)c(Nc2ncnc3cc(OCc4ccccc4)ccc23)cc1O.Cl | 29.8 ± 17%
O=C1N=C(NCc2cccs2)S/C1=C\c1ccc2ncccc2c1 | 8.12 ± 4.7%
c1cncc(CN2CCC(n3ncc4c(N5CCOCC5)nc(-c5ccc6[nH]ccc6c5)nc43)CC2)c1 | 6.62 ± 13%
COC(=O)c1ccc2c(c1)NC(=O)/C2=C(\Nc1ccc(N(C)C(=O)CN2CCN(C)CC2)cc1)c1ccccc1 [Nintedanib (BIBF 1120)] | 9.58 ± 14%
Cc1nc(Nc2n[nH]c3c2CN(C(=O)N[C@H](CN(C)C)c2ccccc2)C3(C)C)c2sccc2n1 | 61.8 ± 9.6%
CN1CC[C@H](c2c(O)cc(O)c3c(=O)cc(-c4ccccc4Cl)oc23)[C@H](O)C1.Cl [Flavopiridol HCl] | -6.15 ± 9.4%
CN([C@@H](Cc1ccc(OS(=O)(=O)c2cccc3cnccc23)cc1)C(=O)N1CCN(c2ccccc2)CC1)S(=O)(=O)c1cccc2cnccc12 | 0.31 ± 8.8%
Nc1nc(N)c2nc(-c3cccc(O)c3)c(-c3cccc(O)c3)nc2n1 | 19.3 ± 26%
C=CC(=O)Nc1cccc(Oc2nc(Nc3ccc(N4CCN(C)CC4)cc3OC)ncc2Cl)c1 | 3 ± 23%
CS(=O)(=O)CCNCc1ccc(-c2ccc3ncnc(Nc4ccc(OCc5cccc(F)c5)c(Cl)c4)c3c2)o1 [Lapatinib] | 6.42 ± 9.8%
COc1cc2c(Oc3ccc4[nH]c(C)cc4c3F)ncnc2cc1OCCCN1CCCC1 [Cediranib (AZD2171)] | 63.4 ± 7.6%
CCN(CCO)CCCOc1ccc2c(Nc3cc(CC(=O)Nc4cccc(F)c4)n[nH]3)ncnc2c1 [Barasertib (AZD1152-HQPA)] | -5.79 ± 4.7%
